From PubChem BioAssay (NCATS)

Biological target: Glucocorticoid receptor (Homo sapiens) (UniProt P04150)
Assay: GR-GFP Redistribution (AID 450)
Conditions: U2OS GR-GFP nuclear translocation, laser cytometry, 2 h; series mostly up to 20.6 µM;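 active means compounds whose dose series gives a full or clear partial fitted curve of increased nuclear translocation; inconclusive means weak partial curve or effect only at the top dose; inactive means no dose-dependent translocation response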
Potency means the concentration at half of the fitted maximal effect.

Glucocorticoid receptor (Homo sapiens), sequence (P04150 whole entry, looked up): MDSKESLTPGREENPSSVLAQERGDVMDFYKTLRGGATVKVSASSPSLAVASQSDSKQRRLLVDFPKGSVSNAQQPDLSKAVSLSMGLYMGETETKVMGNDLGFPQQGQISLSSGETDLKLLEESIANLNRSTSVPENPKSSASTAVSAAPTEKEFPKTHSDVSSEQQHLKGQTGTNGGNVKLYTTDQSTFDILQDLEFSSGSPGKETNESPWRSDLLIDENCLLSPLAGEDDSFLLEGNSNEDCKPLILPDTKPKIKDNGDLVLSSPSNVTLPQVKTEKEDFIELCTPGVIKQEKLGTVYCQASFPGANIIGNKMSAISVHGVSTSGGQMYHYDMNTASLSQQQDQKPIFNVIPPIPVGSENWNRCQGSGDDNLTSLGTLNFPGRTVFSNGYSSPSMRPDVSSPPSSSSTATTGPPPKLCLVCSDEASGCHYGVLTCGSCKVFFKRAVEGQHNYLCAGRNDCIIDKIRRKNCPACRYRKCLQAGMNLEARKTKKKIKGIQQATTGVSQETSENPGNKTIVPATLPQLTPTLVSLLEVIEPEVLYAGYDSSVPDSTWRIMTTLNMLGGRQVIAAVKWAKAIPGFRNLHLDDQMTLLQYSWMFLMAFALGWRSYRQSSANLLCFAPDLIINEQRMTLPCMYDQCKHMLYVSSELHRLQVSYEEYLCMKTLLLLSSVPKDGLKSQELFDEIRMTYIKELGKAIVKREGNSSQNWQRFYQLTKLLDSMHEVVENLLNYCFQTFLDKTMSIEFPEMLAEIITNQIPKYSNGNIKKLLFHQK

Potency, inactive:
Clc1ccc(-n2ncc3c(NCc4ccco4)ncnc32)cc1 > 20.6 µM, COc1ccc(N2C(=O)CC(N(Cc3ccc(S(N)(=O)=O)cc3)C(C)=O)C2=O)cc1 (stereo not given) > 20.6 µM, C/C(NC(=O)c1ccccc1F)=C1\C(=O)C[C@@H]2[C@H]1C2(C)C > 20.6 µM, O=C(O)C1CC(=O)n2c(nc3ccccc32)S1 (stereo not given) > 20.6 µM, CCOC(=O)N1CCN(C(=O)c2cn(CC)c3cc(N4CCN(C)CC4)c(F)cc3c2=O)CC1 > 20.6 µM, CCCSc1nc(O)c(C2OC(=O)c3c2ccc(OC)c3OC)c(=O)n1C (stereo not given) > 20.6 µM, COc1ccc(C(=O)NCC(=O)n2nc(C)cc2C)cc1OC > 20.6 µM, C=CCNc1nc(N2CCOCC2)c(C#N)c2c1CN(C)CC2 > 20.6 µM, COCCNc1nc2c(c(=O)n(Cc3ccc(OC)cc3)c(=O)n2C)n1C > 20.6 µM, O=C1C=C(NCCNc2c(F)c(F)c(CO)c(F)c2F)CCC1 > 20.6 µM, Cc1ccc(C(C)C)c(OCCNc2nc3c(c(=O)n(C)c(=O)n3C)n2C)c1 > 20.6 µM, CCCCCCOC(=O)CCn1[nH]c(=O)c2ccccc2c1=O > 20.6 µM, COc1ccc(-c2c3c([nH]c(=S)c2C#N)CCC3)cc1 > 20.6 µM, C=CCn1cnc2c(c1=O)c1nc3ccccc3nc1n2-c1ccc(C)cc1 > 20.6 µM, Oc1oc(-c2ccccc2)nc1C=NCc1ccncc1 > 20.6 µM
